# Screens from PubChem.
# Most compounds without a hit are left out; they make up all but 2.3% or so of the library.
# CHRM1 agonist – human M1 muscarinic receptor agonism | P11229 | CHO-K1 hM1, Fluo-8 calcium fluorescence, agonist mode; 0% DMSO, 100% acetylcholine EC100 | activation, % at 3 µM | 360,000 tested, 0.33% active | AID 588814;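 active = activation above the run's mean compound activation plus 3 SD, cut at about 16% in these data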;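 also: peak over basal fluorescence ratio within a 140 s kinetic read after compound addition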
# Target sequence (P11229 whole entry, looked up): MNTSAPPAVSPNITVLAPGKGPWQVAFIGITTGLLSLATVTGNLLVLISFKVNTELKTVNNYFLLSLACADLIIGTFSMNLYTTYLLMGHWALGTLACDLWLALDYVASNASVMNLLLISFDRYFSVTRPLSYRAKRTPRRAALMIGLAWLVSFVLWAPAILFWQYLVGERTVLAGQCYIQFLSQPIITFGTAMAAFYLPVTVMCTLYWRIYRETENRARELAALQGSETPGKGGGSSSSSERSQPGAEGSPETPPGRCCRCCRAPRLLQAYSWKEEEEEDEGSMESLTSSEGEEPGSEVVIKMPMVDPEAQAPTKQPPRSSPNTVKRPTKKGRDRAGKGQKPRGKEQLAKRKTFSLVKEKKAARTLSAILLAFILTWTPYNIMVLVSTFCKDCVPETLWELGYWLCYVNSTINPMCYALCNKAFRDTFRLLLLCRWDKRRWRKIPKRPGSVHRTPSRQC
# M1 PAM parental – counter-screen for M1 PAMs: effect in parental CHO-K1 cells. ATP EC20, Fluo-8 calcium fluorescence; 0% at ATP EC20, 100% at ATP max. activation, % at 3 µM. 360,000 tested, 0.02% active;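 active = activation above the run cutoff, the mean activation of all test compounds plus 3 SD, cut at about 40% in these data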;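 also: peak over basal fluorescence ratio in a 140 s read after ATP addition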
# CHO-K1 Ca ag – counter-screen for M1 agonists: effect in parental CHO-K1 cells. activation, % at 3 µM. Fluo-8 calcium fluorescence; scaled to maximal ATP response, vehicle zero. 360,000 tested, 0.48% active; in the data active = activation above about 15%;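 also: untransfected CHO-K1 host cells lacking M1 receptor as counterscreen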
# M1 antag – blocks human M1 muscarinic receptor; P11229; CHO-K1 hM1, Fluo-8 calcium fluorescence, ACh EC80 antagonist; inhibition, % at 3 µM; 360,000 tested, 1.3% active; AID 588852;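 active = percent inhibition above its own plate's cutoff, namely the mean of that plate's compound wells plus 3 SD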;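 also: peak over basal fluorescence ratio during 140 s after agonist addition; 0% = ACh EC80 plus DMSO and 100% = DMSO alone without agonist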
# CHO-K1 Ca antag – counter-screen for M1 antagonists: effect in parental CHO-K1 cells | 360,000 tested, 0.6% active | ATP-induced calcium, Fluo-8 fluorescence | AID 602250 | inhibition, % at 3 µM;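 active = inhibition above a per-plate cutoff, the plate's mean sample inhibition plus 3 SD, cut at about 24% in these data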;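 also: 0% = DMSO plus EC80 ATP and 100% = DMSO alone without ATP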
# M1 PAM – potentiates human M1 receptor response to acetylcholine. P11229. CHO-K1 hM1, Fluo-8 calcium fluorescence, ACh EC20; 0% = ACh EC20, 100% = maximal ACh. activation, % at 3 µM. 360,000 tested, 0.088% active; in the data active = activation above about 19%, passing the limit was not always enough
# The depositor's hits bear a star; nt = no result given; ! = a repeat was not active.
SMILES,CHRM1 agonist,M1 PAM parental,CHO-K1 Ca ag,M1 antag,CHO-K1 Ca antag,M1 PAM
COc1cc(OC)cc(-c2n[nH]c(=S)n2-c2ccc3c(c2)OCCO3)c1,-4,-12,0,26*,19,-14
COc1ccc(CNC(=O)Cn2ccc3cc(S(=O)(=O)N4CCCC4)ccc32)cc1OC,-2,14,0,1,-13,1
C=CCn1c(-c2ccc(S(=O)(=O)N3CCOCC3)cc2)csc1=Nc1ccccc1,-1,17,6,19,8,-5
CC(C)CNC(=O)C1c2ccccc2Oc2ccccc21,-5,16,0,-4,-13,6
Cc1c(Cl)cccc1NC(=O)CSc1nncn1-c1ccccn1,-1,0,1,-9,-9,11
COC(=O)c1[nH]c2ccc(C)cc2c1NC(=O)CCN1CCN(Cc2ccc3c(c2)OCO3)CC1,-15,12,1,61*,-17,-33
CC(=O)Nc1ccc(NS(=O)(=O)c2ccc(-c3cnc(C4CC4)o3)cc2)cc1,-3,11,1,15,4,-5
Clc1cccc(-c2ccc(CNCCCN3CCOCC3)o2)c1,-9,20,3,-10,-9,11
CNC(=O)Nc1ccc2snnc2c1,-2,-7,0,17,26*,-8
COc1ccc(S(=O)(=O)NCC(=O)N(CC(=O)NCc2ccccc2)Cc2ccco2)cc1,-5,-9,1,-18,-5,13
Cc1ccccc1-c1nc2cc(N)ccc2o1,-7,17,1,-8,-8,7
Oc1ccccc1Oc1ncc(Br)c(N2CCOCC2)n1,-6,18,1,84*,0,-23
O=C(CCc1ccccn1)N1CCCC(Nc2cccc(F)c2)C1 (stereo not given),27*,12,1,-1,-2,8
O=C(NC(=S)Nc1ncccn1)c1ccc(Cl)cc1Cl,-6,12,21*,-7,-4,10
O=C(NCc1ccc(F)cc1)C(c1ccccc1)N(C(=O)c1csnn1)c1ccccc1 (stereo not given),-9,-3,7,29*,-3,-20
COc1ccc(O)c(CN2CCN(CCCc3ccccc3)C(CCO)C2)c1 (stereo not given),-9,6,0,-13,-8,0
COCCCN1C(=O)C(CC(=O)NC2CCCC2)CC(C(=O)N2CCOCC2)=C1C (stereo not given),0,13,0,-13,2,12
N#CC1=C(N)OC2=C(CC/C2=C\c2ccccc2Cl)C1c1ccccc1Cl (stereo not given),-3,-10,2,7,0,-2
CCN(CC)CCN(Cc1cc2cc3c(cc2[nH]c1=O)OCO3)C(=S)NCCCOC,-7,27,1,-12,0,10
CCn1cc(C(=O)N2CCCC(N3CCN(c4ccccc4C)CC3)C2)cn1 (stereo not given),-5,4,-1,-1,0,2
CN1CCc2c(c3ccccc3n2Cc2ccccc2)C1,-7,4,0,66*!,1,-26
O=C1Nc2ccc(Br)cc2C1=Nc1cccnc1,0,13,0,-12,-14,11
Cc1ccc(C)c(S(=O)(=O)N2CCCC2CNC(=O)C(=O)NCCc2ccccc2)c1 (stereo not given),0,8,10,31*,9,-12
CCOc1ccc(S(=O)(=O)Nc2nc3ccccc3nc2Cl)cc1,-3,-10,1,0,-5,2
Cc1ccc(C(=O)Nc2cccc(C(F)(F)F)c2)cc1NC(=O)c1c[nH]c2cc(C(F)(F)F)ccc2c1=O,-4,22,1,-3,-14,4
SMILES,CHRM1 agonist,M1 PAM parental,CHO-K1 Ca ag,M1 antag,CHO-K1 Ca antag,M1 PAM
Cc1onc(C(=O)NC2CCCCC2)c1[N+](=O)[O-],-3,-18,0,10,-11,-5
COc1cccc(-c2cnc3c(c2)C(=O)N([C@H](C)CO)C[C@@H](C)[C@H](CN(C)C(=O)Nc2ccccc2F)O3)c1,-6,-5,1,-1,2,0
Cn1cc(CNC(=O)C2CCC(=O)N(Cc3ccccc3F)C2)cn1 (stereo not given),1,-1,0,-16,-6,26*
O=[N+]([O-])/C=C/c1cn(Cc2ccc(F)cc2)c2ccccc12,-3,5,1,33*,8,15
CC(=O)c1c(C)[nH]c(C(=O)Nc2ccc(Cl)cc2)c1C,6,4,16*,3,-1,-6
COc1cc(OC)cc(C2=Cc3ccc(OC)cc3C(CC(C)=O)N2c2ccc(C#CC3(O)CCCCC3)cc2)c1 (stereo not given),nt,28,1,nt,-13,nt
C=CCNC(=O)c1oc2ccc(S(=O)(=O)N3CCC4(CC3)OCCO4)cc2c1C,0,4,1,0,-7,3
CC(C)(C)OC(=O)CNC(=O)c1nc[nH]c1C(=O)NCc1ccccc1,-1,18,2,-3,-13,6
COc1ccc(-c2cnnc(N/N=C/c3ccc(O)c(OC)c3)n2)cc1,-1,-11,1,2,35*,-5
CCCCCCn1nc(C(=O)OCC(=O)c2c(N)n(C)c(=O)n(C)c2=O)c2ccccc2c1=O,-2,-5,5,39*,4,-17
Cc1ccc(/C=C/C(=O)N(Cc2cccs2)C2CCS(=O)(=O)C2)cc1 (stereo not given),-1,16,2,-20,1,15
O=C(Nc1cccc(F)c1)N1CCCCCC1,-3,20,1,-8,-5,5
Cc1ccc(-c2nc(CSCC(=O)N3CCN(c4ccccn4)CC3)c(C)o2)cc1,-3,4,9,33*,1,-27
CC(C)Oc1cccc(C(=O)NC(=S)Nc2ccc(N3CCN(C)CC3)cc2)c1,-4,19,4,99*,-7,-27
O=C(NCCCSc1ccccc1)c1cc(Br)ccc1O,2,-2,11,31*,16,-12
O=C(O)C1=C[C@@H](C2CCCCC2)C[C@@H](OCCCCO)O1,-3,11,-1,-1,-1,5
Cc1ccc(S(=O)(=O)Nc2c3ccccc3nc(=O)n2-c2ccccc2)cc1,3,-7,1,-9,26*,-4
O=C(c1ccc(-c2ccccc2)cc1)C1CCCN(Cc2ccncc2)C1 (stereo not given),-13,15,8,11,1,-16
COC(=O)c1c(NC(=O)CC2SC(N)=NC2=O)sc2c1CCC(C(C)(C)C)C2 (stereo not given),-1,-9,-1,-3,7,5
CC(C)N(C)c1ncnc2c1ncn2[C@H]1CN(CCN2CCOCC2)C[C@@H](CO)O1,-3,-8,0,11,-4,-8
FC(F)C(F)(F)c1cc(-c2ccc(Cl)cc2)n[nH]1,16,17,18*,12,2,-7
